# Measured values as given in PubChem BioAssay (Tox21).
# Values without a mark were called inactive. Calls of active or inactive are those of the source. Calls come from the whole dose curve; as a rule, active = well fitted activation curve with a large enough effect in the repeat runs; inconclusive = weak or mixed curves; inactive = flat fitted curve, though single readings scatter.
# Assay: Caspase-3/7 induction in CHO-K1 cells by small molecules, qHTS assay (AID 1346980); note: nearly all actives have a fitted effect of over 15% in size
# Settings: CHO-K1 caspase-3/7 induction, Caspase-Glo luminescence, 17 h; series mostly up to 92.4 µM; caspase-3/7 activation: at the top concentration
# Text: National Center for Advancing Translational Sciences [NCATS]
# NIH Chemical Genomics Center [NCGC]
# U.S. Environmental Protection Agency [EPA]
# National Institutes of Environmental Health Sciences [NIEHS]
# National Toxicology Program [NTP]
# Apoptosis is a process of programmed cell death and plays a central role in the development of multicellular organisms. It is a highly regulated process and induces cell death by activating caspases, which are the members of cysteine aspartic acid-specific protease (caspase) family. Caspases involved in apoptosis are classified by their mechanism of action as initiator caspases (caspase-2, -8, -9 and -10) and executioner caspases (caspase-3, -6, and -7). Inhibition of apoptosis results in number of cancers, autoimmune diseases, inflammatory diseases and viral infection. To identify small molecule compounds that induce apoptosis, a homogeneous, luminescent Caspase-Glo 3/7 assay was used. Wild type CHO-K1 cells were used to screen Tox21 libraries for identifying caspase-3/7 activity inducers.
# CHO-K1 cells were dispensed at 1,500 per well in 5uL of culture medium into white solid bottom 1536-well plates (Corning Life Sciences, Corning, NY) using a Multidrop Combi (Thermo Scientific, Waltham, MA) dispenser. The assay plates were incubated at 37 C and 5% CO2 for 5hr, and then 23nL of compounds dissolved in DMSO and positive control were transferred using a Pintool station (Wako, San Diego, CA). The assay plates were incubated at 37C and 5% CO2 for 17hr. For caspase-3/7 activity read, 4uL of Caspase-Glo 3/7 reagent (Promega Corporation, Madison, WI) was added to each well of the assay plates using Flying Reagent Dispenser (FRD, Aurora Discovery, San Diego, CA) and incubated the assay plates at room temperature for 30min. The luminescence signal was quantified using a ViewLux plate reader (Perkin Elmer, Shelton, CT).
# % is set by controls: 0 for no effect and ±100 for the full control effect; potency is the fitted concentration of half-maximal effect.
Compound,caspase-3/7 activation,Potency
O=S(=O)(c1ccc(Cl)cc1)c1ccc(Cl)cc1,-2.95%,–
CCCCCCCCCBr,-0.0159%,–
CCCCCCCCCCCCCCCC[N+](C)(C)C,–,inactive
Cc1ccc(OP(=O)(Oc2ccccc2)Oc2ccccc2)cc1,1.04%,–
CCCN(CCC)c1c([N+](=O)[O-])cc(S(N)(=O)=O)cc1[N+](=O)[O-],–,58.8 µM (active)
FC(F)(F)c1cccc(C2=CCN(CCc3ccc4ccccc4c3)CC2)c1,-2.26% [at 42.5 µM],–
C=CCOC(N)=O,0.297%,–
Clc1ccc(-c2ccc(Cl)c(Cl)c2Cl)c(Cl)c1Cl,0.513%,–
N#CNC#N,1.15%,–
COc1ccc(N)cc1N,–,inactive
CSCCCN=C=S,-0.277%,–
CCOCCOC(C)=O,-1.72%,–
CCOC(=O)c1ccccc1S(=O)(=O)NC(=O)Nc1nc(Cl)cc(OC)n1,0.295%,–
CC(C)CC(C)(c1ccc(O)cc1)c1ccc(O)cc1,–,inactive
CC1(C)C(/C=C(\Cl)C(F)(F)F)C1C(=O)OC(C#N)c1cccc(Oc2ccccc2)c1 (stereo not given),-0.409%,–
CC1(c2ccc(Oc3ccccc3)cc2)OC(=O)N(Nc2ccccc2)C1=O (stereo not given),-4.25%,–
CC(=O)/C=C/c1ccc2c(c1)OCO2,-1.49%,–
CCOP(=S)(OCC)OC(Cl)C(Cl)(Cl)Cl (stereo not given),0.374%,–
CCOP(=O)(NC(C)C)Oc1ccc(SC)c(C)c1 (stereo not given),0.0068%,–
CCCCCCCCCCCCCCCCCCn1cc[n+](C)c1,1.8%,–

Compound,caspase-3/7 activation,Potency
O=C/C(Cl)=C(/Cl)C(=O)O,–,inactive
CCC(C)c1cc([N+](=O)[O-])cc([N+](=O)[O-])c1OC(=O)C=C(C)C (stereo not given),-1.25%,–
Cl/C=C\CCl,0.169%,–
CCc1nn(C)c(C(=O)NCc2ccc(C(C)(C)C)cc2)c1Cl,-3.17%,–
COc1cc(C=O)cc2c1[C@H](COC(N)=O)[C@]1(OC(C)=O)ON2C[C@H]2[C@@H]1N2C(C)=O,–,61.1 µM (active)
CS(=O)(=O)c1ccc(C(=O)C2C(=O)CCCC2=O)c([N+](=O)[O-])c1,1.54%,–
c1ccc(OCC2CO2)cc1 (stereo not given),0.203%,–
N#Cc1ccccc1N,1.58%,–
OC(Cc1ccccc1Cl)(Cn1cncn1)C1(Cl)CC1 (stereo not given),0.136%,–
Oc1ccccc1Br,0.546%,–
O=c1[nH]c2ccccc2n1C1CCN(CCCC(c2ccc(F)cc2)c2ccc(F)cc2)CC1,–,30.6 µM (active)
CCCCCCCCCCCCCCC(Br)C(=O)O (stereo not given),0.152%,–
Cc1cc(SCc2sc(-c3ccc(C(F)(F)F)c(F)c3)nc2C)ccc1OCC(=O)O,-2.74%,–
Cc1ccc(C(=O)Cl)cc1,1.09%,–
Oc1cc(Cl)c(Cl)c(Cl)c1,-1.39%,–
CN(C)CCc1c[nH]c2ccc(O)cc12,2.76%,–
COc1ccc(OC)c(C=O)c1,2.88%,–
N#CC(Cl)Cl,-0.496%,–
N#C/C=C/C#N,2.2%,–
C[C@@H]1O[C@@H](O[C@H]2C[C@@H](O)[C@]3(CO)[C@H]4[C@H](O)C[C@]5(C)[C@@H](C6=CC(=O)OC6)CC[C@]5(O)[C@@H]4CC[C@]3(O)C2)[C@H](O)[C@H](O)[C@H]1O,–,inactive
